Source: PubChem BioAssay (NCATS)
Several values for one entry are separate records, joined by “and”; a condition that tells them apart may be missing. Identical values can stand only once. Inconclusive results are not listed. Activity calls are given as the source filed them. Unless noted, the call rests on the fitted dose curve.

Target: Glucocorticoid receptor (Homo sapiens) (UniProt P04150)
Assay: qHTS assay for small molecule antagonists of glucocorticoid receptor signaling (AID 588533; active means well fitted inhibition curve with a large enough effect in the signal ratio, with a control signal flat, not every such curve was filed as active; the % refers to the signal ratio;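 further: cells stimulated with 2 nM dexamethasone as agonist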; further: potency means the concentration at half of the fitted maximal effect; on activity change, negative = inhibition: on the % scale 0 is the no-effect control and ±100 the full control effect)
Conditions: HeLa MMTV-bla, GRE beta-lactamase ratio, antagonist mode, 18 h; series mostly up to 76.8 µM; activity change, negative = inhibition: at the top concentration
How it was run: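 Antagonist-mode qHTS: compound titrations added to GRE-bla HeLa cells, then dexamethasone 2 nM final; 18 h, 37 C. CCF4 FRET fluorescence normalized to dexamethasone and DMSO; IC50 from Hill fit.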

Sequence of Glucocorticoid receptor (Homo sapiens) (P04150 whole entry, looked up): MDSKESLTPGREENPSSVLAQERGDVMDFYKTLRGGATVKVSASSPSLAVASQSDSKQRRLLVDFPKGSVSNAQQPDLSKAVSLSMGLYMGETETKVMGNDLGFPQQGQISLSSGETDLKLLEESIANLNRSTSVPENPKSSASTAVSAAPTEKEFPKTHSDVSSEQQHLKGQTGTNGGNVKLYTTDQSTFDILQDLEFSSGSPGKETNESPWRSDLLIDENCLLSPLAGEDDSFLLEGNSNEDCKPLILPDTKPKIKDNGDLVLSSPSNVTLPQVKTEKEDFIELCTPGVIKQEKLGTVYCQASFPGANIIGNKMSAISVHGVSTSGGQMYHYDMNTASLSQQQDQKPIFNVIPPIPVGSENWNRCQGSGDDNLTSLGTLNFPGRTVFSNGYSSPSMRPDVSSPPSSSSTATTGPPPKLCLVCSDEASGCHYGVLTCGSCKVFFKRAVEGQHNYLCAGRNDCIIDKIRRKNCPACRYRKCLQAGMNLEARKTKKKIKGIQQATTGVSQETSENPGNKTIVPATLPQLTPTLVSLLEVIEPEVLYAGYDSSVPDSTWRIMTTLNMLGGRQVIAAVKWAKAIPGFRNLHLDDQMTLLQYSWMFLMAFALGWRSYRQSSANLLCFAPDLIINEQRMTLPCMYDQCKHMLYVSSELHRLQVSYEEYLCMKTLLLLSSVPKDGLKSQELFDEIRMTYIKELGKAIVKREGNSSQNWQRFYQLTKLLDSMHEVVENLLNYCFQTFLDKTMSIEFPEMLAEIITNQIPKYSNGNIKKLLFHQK

SMILES	activity change, negative = inhibition	Potency
NCCc1ccc(O)cc1	23% (inactive)	
C[C@]1(O)CC[C@H]2[C@@H]3CCC4=CC(=O)CC[C@]4(C)[C@@]3(F)[C@@H](O)C[C@@]21C		10 µM (active)
COc1cc(OC)c(OC)cc1C=O	12.7% (inactive)	
COP(=S)(OC)Oc1ccc(SC)c(C)c1		inactive
CC(C)NC(C)C	19.4% (inactive)	
COP(=S)(OC)Oc1cc(Cl)c(Cl)cc1Cl	29.2% (inactive)	
Nc1nc(N)nc(NC2CC2)n1	4.2% (inactive)	
O=P1(N(CCCl)CCCl)NCCCO1 (stereo not drawn)		inactive
Clc1ccc(C(c2ccc(Cl)cc2)C(Cl)(Cl)Cl)cc1	-0.984% (inactive)	
CC1(C)C(C=C(Cl)Cl)C1C(=O)OC(C#N)c1cccc(Oc2ccccc2)c1 (stereo not drawn)	0.259% (inactive)	
C[C@]12CCC(=O)C=C1CC[C@@H]1[C@@H]2CC[C@@]2(C)[C@H]1CC[C@]2(C)O		15.8 µM (active)
COP(=S)(OC)SCN1C(=O)c2ccccc2C1=O	18.1% (inactive)	
COC(=O)C(c1ccccc1)C1CCCCN1 (stereo not drawn)	19.9% (inactive)	
CCC(C)(C)c1ccc(O)cc1		inactive
CCOC(=O)CC(SP(=S)(OC)OC)C(=O)OCC (stereo not drawn)		inactive

Target: Peroxisome proliferator-activated receptor delta (Homo sapiens) (UniProt Q03181)
Assay: qHTS assay for small molecule agonists of peroxisome proliferator-activated receptor delta signaling (AID 588534);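 further: 0% = DMSO basal wells and 100% = positive control agonist at 10 µM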
Conditions: HEK293T PPARdelta-UAS-bla, beta-lactamase ratio, 18 h; series mostly up to 76.7 µM; activation: at the top concentration
How it was run: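 Titration series tested in agonist mode on beta-lactamase reporter cells; 18 hrs at 37 C after a 5 hr pre-incubation. Readout: CCF4 fluorescence, 2 hrs RT. Hill equation gives EC50 and maximal response.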

Sequence of Peroxisome proliferator-activated receptor delta (Homo sapiens) (Q03181 whole entry, looked up): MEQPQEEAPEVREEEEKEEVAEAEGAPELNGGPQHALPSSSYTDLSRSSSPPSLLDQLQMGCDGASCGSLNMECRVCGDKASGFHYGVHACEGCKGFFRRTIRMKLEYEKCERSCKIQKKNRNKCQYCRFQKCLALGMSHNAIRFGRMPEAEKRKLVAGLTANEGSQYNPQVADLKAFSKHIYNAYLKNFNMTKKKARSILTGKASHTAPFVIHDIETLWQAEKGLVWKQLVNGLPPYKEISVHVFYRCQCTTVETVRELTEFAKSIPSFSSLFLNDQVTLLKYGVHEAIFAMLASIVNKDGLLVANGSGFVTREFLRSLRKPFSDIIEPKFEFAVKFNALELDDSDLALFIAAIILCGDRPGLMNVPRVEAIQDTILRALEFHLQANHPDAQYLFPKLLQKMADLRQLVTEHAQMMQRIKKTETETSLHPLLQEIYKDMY

SMILES	activation	outcome
[N-]=[N+]=CC(=O)OC[C@H](N)C(=O)O	-1.01% (inactive)	
CC(C)c1cccc(C(C)C)c1O	7.79% (inactive)	
NCCc1ccc(O)cc1	-1.63% (inactive)	
C[C@]1(O)CC[C@H]2[C@@H]3CCC4=CC(=O)CC[C@]4(C)[C@@]3(F)[C@@H](O)C[C@@]21C	-4.57% (inactive)	
CC(O)CN(CCN(CC(C)O)CC(C)O)CC(C)O (stereo not drawn)	8.65% (inactive)	
S=P(N1CC1)(N1CC1)N1CC1	1.07% (inactive)	
O=C(O)CCCc1ccc(N(CCCl)CCCl)cc1	-9.35% (inactive)	
COP(=S)(OC)Oc1ccc(SC)c(C)c1		inactive
C[C@]12CCC(=O)C=C1CC[C@@H]1[C@@H]2CC[C@]2(C)C(=O)CC[C@@H]12	-6.16% (inactive)	
CC(C)NC(C)C	-1.21% (inactive)	
Cc1noc(NS(=O)(=O)c2ccc(N)cc2)c1C		inactive
Nc1ccc([As](=O)(O)O)cc1	2.38% (inactive)	
COP(=S)(OC)Oc1cc(Cl)c(Cl)cc1Cl	-1.69% (inactive)	
Oc1ccccc1		inactive
Oc1cccc(O)c1	-2.55% (inactive)	
Nc1nc(N)nc(NC2CC2)n1	5.35% (inactive)	
O=P1(N(CCCl)CCCl)NCCCO1 (stereo not drawn)		inactive
Clc1ccc(C(c2ccc(Cl)cc2)C(Cl)(Cl)Cl)cc1	-10.5% (inactive)	
CC(O)C(=O)O (stereo not drawn)	5.68% (inactive)	
COc1c2occc2cc2ccc(=O)oc12		inactive
CC(=O)N1CCN(c2ccc(OC[C@H]3CO[C@](Cn4ccnc4)(c4ccc(Cl)cc4Cl)O3)cc2)CC1	-14.1% (inactive)	
COP(=S)(OC)SCN1C(=O)c2ccccc2C1=O	-10.7% (inactive)	
c1ccc2sc(SSc3nc4ccccc4s3)nc2c1		inactive
CCOC(=O)CC(SP(=S)(OC)OC)C(=O)OCC (stereo not drawn)		inactive

Test system: not listed separately
Assay: qHTS assay for small molecule antagonists of peroxisome proliferator-activated receptor delta signaling (AID 588535; active means well fitted inhibition curve with a large enough effect in the signal ratio, with a control signal flat, not every such curve was filed as active; the % refers to the signal ratio;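 on max response: cells co-treated with a PPAR-delta agonist as stimulator during compound exposure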)
Conditions: HEK293T PPARd-UAS-bla, beta-lactamase FRET ratio, 18 h; 460 nm channel
How it was run: (§1)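 Compounds tested in titration on PPAR-delta-UAS-bla HEK293T cells grown in charcoal/dextran-stripped serum (2%); beta-lactamase activity read via CCF4 emission at 460 and 530 nm.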

SMILES	max response
[N-]=[N+]=CC(=O)OC[C@H](N)C(=O)O	46.8%
CC(C)c1cccc(C(C)C)c1O	-11.4%
NCCc1ccc(O)cc1	-1.35%
C[C@]1(O)CC[C@H]2[C@@H]3CCC4=CC(=O)CC[C@]4(C)[C@@]3(F)[C@@H](O)C[C@@]21C	-0.651%
O=C(O)CCCc1ccc(N(CCCl)CCCl)cc1	26.1%
COP(=S)(OC)Oc1ccc(SC)c(C)c1	3.56%
Nc1ccc([As](=O)(O)O)cc1	-12.8%
COP(=S)(OC)Oc1cc(Cl)c(Cl)cc1Cl	28.8%
Nc1nc(N)nc(NC2CC2)n1	47%
O=P1(N(CCCl)CCCl)NCCCO1 (stereo not drawn)	34.9% and 30.3%
Clc1ccc(C(c2ccc(Cl)cc2)C(Cl)(Cl)Cl)cc1	-51.4%
CCOC(=O)CC(SP(=S)(OC)OC)C(=O)OCC (stereo not drawn)	0.513%

Target: Peroxisome proliferator-activated receptor delta (Homo sapiens) (UniProt Q03181)
Assay: as above
Conditions: HEK293T PPARd-UAS-bla, beta-lactamase FRET ratio, 18 h; series mostly up to 76.7 µM; activity change, negative = inhibition: at the top concentration
How it was run: as §1

SMILES	activity change, negative = inhibition	outcome
[N-]=[N+]=CC(=O)OC[C@H](N)C(=O)O	19.5% (inactive)	
CC(C)c1cccc(C(C)C)c1O	-9.9% (inactive)	
NCCc1ccc(O)cc1	-11.5% (inactive)	
C[C@]1(O)CC[C@H]2[C@@H]3CCC4=CC(=O)CC[C@]4(C)[C@@]3(F)[C@@H](O)C[C@@]21C	-8.46% (inactive)	
O=C(O)CCCc1ccc(N(CCCl)CCCl)cc1	8.52% (inactive)	
COP(=S)(OC)Oc1ccc(SC)c(C)c1		inactive
Nc1ccc([As](=O)(O)O)cc1	-7.63% (inactive)	
COP(=S)(OC)Oc1cc(Cl)c(Cl)cc1Cl	12.2% (inactive)	
Nc1nc(N)nc(NC2CC2)n1	12.6% (inactive)	
O=P1(N(CCCl)CCCl)NCCCO1 (stereo not drawn)		inactive
Clc1ccc(C(c2ccc(Cl)cc2)C(Cl)(Cl)Cl)cc1	-33.4% (inactive)	
CCOC(=O)CC(SP(=S)(OC)OC)C(=O)OCC (stereo not drawn)	1.51% (inactive)	
